Experimental data: PubChem BioAssay (Tox21)
Activity calls are given as the source filed them. Unless noted, the call rests on the fitted dose curve; in most records, active means well fitted curve in the direction sought with a large enough effect in the repeat runs; inconclusive means weak or mixed curves; inactive means no such curve, though single readings can be large; an effect the other way counts as inactive or inconclusive.

Assays:
[1] = qHTS assay for small molecules that induce genotoxicity in human embryonic kidney cells expressing luciferase-tagged ATAD5 (AID 651632); further: nearly all actives have a fitted effect of over 15% in size
In short: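 Luminescence read-out: after 16 hr compound exposure at 37C, ATAD5-luciferase HEK293T cells received Amplite, 30 min RT, then CCD imaging. A rise in signal marks genotoxic stress.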

[2] = qHTS assay for small molecule agonists of the p53 signaling pathway - cell viability (AID 651633; calls by dose curve; further: nearly all actives have a fitted effect of over 30% in size; further: potency means the concentration at half of the fitted maximal effect)
In short: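 p53RE-bla cells were treated with compound for 16 hours at 37 C. Cytotoxicity was then measured as CellTiter-Glo luminescence after 30 min at room temperature.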

[3] = qHTS assay for small molecule disruptors of the mitochondrial membrane potential - cell viability (AID 720634; calls by dose curve; further: nearly all actives have a fitted effect of over 20% in size; further: potency means the concentration at half of the fitted maximal effect)
In short: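 Luminescence from CellTiter-Glo (ATP content) gave viability in HepG2 cells, read in the same wells as the MMP dye assay after 1 hr compound exposure at 37 C.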

[4] = qHTS assay to test for compound auto fluorescence at 535 nm (green) in HepG2 cells (AID 720675)
[5] = qHTS assay to test for compound auto fluorescence at 460 nm (blue) in HEK293 cells (AID 720678)
In short: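 HEK293 cells (2,000 per well, medium with 10% dialyzed FBS) attached for 4-5 hr at 37C, then received compound and stood overnight at 37C, 5% CO2. Blue fluorescence was read at Ex/Em 405/460 nm and expressed relative to triamterene.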

[6] = qHTS assay to test for compound auto fluorescence at 590 nm (red) in HEK293 cells (AID 720679)
In short: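 HEK293 cells (2,000/well, medium with 10% dialyzed FBS) attached for 4-5 hr at 37C, received 23 nL compound and were incubated overnight at 37C, 5% CO2. Red fluorescence was then read at 540/590nm Ex/Em, referenced to Rose Bengal sodium.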

[7] = qHTS assay to test for compound auto fluorescence at 535 nm (green) in HEK293 cells (AID 720680)
[8] = qHTS assay to test for compound auto fluorescence at 460 nm (blue) in HEK293 cell free culture (AID 720681)
In short: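 Compounds were added to cell-free DMEM with 10% FBS and fluorescence read directly. The blue channel used 405 nm excitation and 460 nm emission, with triamterene as the reference fluorophore.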

[9] = qHTS assay to test for compound auto fluorescence at 590 nm (red) in HEK293 cell free culture (AID 720683)
In short: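 Cell-free wells of DMEM with 10% FBS received compound, and intrinsic fluorescence was read at excitation/emission 540/590 nm. Values expressed as equivalence to Rose Bengal sodium.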

[10] = qHTS assay to test for compound auto fluorescence at 590 nm (red) in HepG2 cell free culture (AID 720684)
In short: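 Auto fluorescence equivalency versus Rose Bengal sodium, red channel Ex/Em 540/590 nm; compounds in cell-free MEM/10% FBS; DMSO vehicle control.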

[11] = qHTS assay to test for compound auto fluorescence at 460 nm (blue) in HepG2 cell free culture (AID 720685)
In short: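 Cell-free plates of MEM plus 10% FBS received 23 nL compound or DMSO vehicle; blue-channel (405/460 nm) intensity scored against triamterene as reference fluorophore.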

[12] = qHTS assay to test for compound auto fluorescence at 535 nm (green) in HepG2 cell free culture (AID 720686)
[13] = qHTS assay to test for compound auto fluorescence at 460 nm (blue) in HepG2 cells (AID 720687)
In short: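 HepG2 cells in MEM with 10% FBS, attached overnight at 37 C, were exposed to compound or DMSO for 1 hr at 37 C, 5% CO2. Blue fluorescence was read at 405/460 nm, with triamterene as reference fluorophore.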

[14] = molecular target: Glucocorticoid receptor (Homo sapiens) (UniProt P04150); experiment: qHTS assay to identify small molecule agonists of the glucocorticoid receptor (GR) signaling pathway (AID 720691; active means well fitted activation curve with a large enough effect in the signal ratio in the repeat runs, not every such curve was filed as active; inconclusive means weak or mixed curves, or effect the other way; inactive means no such curve, though single readings can be large or run the other way; the % refers to the signal ratio; further: potency means the concentration at half of the fitted maximal effect)
In short: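 HeLa GR-bla reporter line; cells pre-incubated 4 h, compound in DMSO 18 h at 37 C; LiveBLAzer B/G FRET substrate 2 h RT; fluorescence intensity read-out.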

[15] = molecular target: Glucocorticoid receptor (Homo sapiens) (UniProt P04150); experiment: qHTS assay to identify small molecule antagonists of the glucocorticoid receptor (GR) signaling pathway (AID 720692; active means well fitted inhibition curve with a large enough effect in the signal ratio in the repeat runs, not every such curve was filed as active; inconclusive means weak or mixed curves, or effect the other way; inactive means no such curve, though single readings can be large or run the other way; the % refers to the signal ratio)
In short: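 Read-out: beta-lactamase FRET substrate fluorescence, 2 h at room temperature, in HeLa cells stably carrying a GRE-driven bla reporter. Compounds were co-incubated with 5 nM dexamethasone agonist (final) for 18 h at 37 C.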

[16] = qHTS assay for small molecules that induce genotoxicity in human embryonic kidney cells expressing luciferase-tagged ATAD5 - cell viability (AID 651634; calls by dose curve; further: nearly all actives have a fitted effect of over 25% in size; further: potency means the concentration at half of the fitted maximal effect)
In short: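 HEK293T ATAD5-luc cells, 2,000/well; compound 15.5 hr, 37C/5% CO2; CellTiter-Fluor 30 min, 37C; fluorescence read.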

[17] = qHTS assay to test for compound auto fluorescence at 590 nm (red) in HepG2 cells (AID 720674)
In short: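 HepG2 cells, 2,000 per well in MEM with 10% FBS, attached overnight at 37 C, then got 23 nL compound or DMSO. After 1 hr at 37 C, 5% CO2, red fluorescence was read at 540/590 nm against Rose Bengal sodium as reference.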

[18] = qHTS assay for small molecule disruptors of the mitochondrial membrane potential (AID 720635); further: potency means the concentration at half of the fitted maximal effect
In short: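 HepG2 cells exposed to compound 1 hr at 37C, then Mito-MPS dye 30 min. Ratio read of aggregate (540/590 nm) versus monomer (490/535 nm) fluorescence.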

[19] = qHTS assay to test for compound auto fluorescence at 535 nm (green) in HEK293 cell free culture (AID 720682)
In short: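 Measurement is a direct plate read of green fluorescence (485 nm in, 535 nm out) after compound addition to serum-supplemented DMEM lacking cells, with fluorescein used to express intensities.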
On the % scale 0 is the no-effect control and ±100 the full control effect.

Sequence of Glucocorticoid receptor (Homo sapiens) (P04150 whole entry, looked up): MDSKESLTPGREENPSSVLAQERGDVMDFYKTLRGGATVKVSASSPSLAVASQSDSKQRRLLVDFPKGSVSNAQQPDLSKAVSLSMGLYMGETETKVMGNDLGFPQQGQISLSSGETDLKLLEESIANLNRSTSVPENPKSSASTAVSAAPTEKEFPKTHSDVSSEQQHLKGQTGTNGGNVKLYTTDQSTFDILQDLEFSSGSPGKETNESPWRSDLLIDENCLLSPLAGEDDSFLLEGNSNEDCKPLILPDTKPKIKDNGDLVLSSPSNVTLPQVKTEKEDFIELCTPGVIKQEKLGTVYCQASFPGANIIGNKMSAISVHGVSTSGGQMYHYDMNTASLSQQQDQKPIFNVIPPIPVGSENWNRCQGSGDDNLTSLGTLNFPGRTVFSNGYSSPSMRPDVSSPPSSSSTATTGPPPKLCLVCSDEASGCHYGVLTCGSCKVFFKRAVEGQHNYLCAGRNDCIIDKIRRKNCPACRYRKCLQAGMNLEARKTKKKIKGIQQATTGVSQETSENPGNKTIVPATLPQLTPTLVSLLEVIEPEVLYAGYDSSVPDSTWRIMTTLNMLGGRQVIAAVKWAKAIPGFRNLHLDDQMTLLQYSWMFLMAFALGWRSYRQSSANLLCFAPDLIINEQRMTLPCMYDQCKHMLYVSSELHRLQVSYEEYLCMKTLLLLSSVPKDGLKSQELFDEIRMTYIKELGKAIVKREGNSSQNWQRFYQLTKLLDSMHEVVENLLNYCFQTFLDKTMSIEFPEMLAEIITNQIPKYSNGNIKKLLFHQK

CCCCOc1ccc(CC(=O)NO)cc1
inactive: Potency [1] | Potency [2] | Potency [3] | fluorescence, % of fluorescein control [4] 0.007% [at 18.6 µM] | fluorescence, % of triamterene [5] -0.0396% [at 18.6 µM] | fluorescence, % of fluorescent control [6] 0.184% [at 18.6 µM] | fluorescence, % of fluorescein [7] 0.0125% [at 18.6 µM] | fluorescence, % of fluorescent control [8] -0.0158% [at 18.6 µM] | fluorescence, % of fluorescent control [9] -0.0389% [at 18.6 µM] | fluorescence, % of Rose Bengal [10] -0.259% [at 18.6 µM] | fluorescence, % of fluorescent control [11] 0.0098% [at 18.6 µM] | fluorescence, % of fluorescein control [12] -0.0407% [at 18.6 µM] | fluorescence, % of fluorescent control [13] -0.124% [at 18.6 µM] | Potency [14] | Potency [15]

Cn1sccc1=O
inactive: Potency [1] | Potency [16] | Potency [3] | outcome [17] | outcome [4] | Potency [5] | outcome [6] | outcome [7] | Potency [8] | outcome [9] | Potency [13] | Potency [14]

ClC(Cl)(Cl)c1ccc(C(Cl)(Cl)Cl)cc1
inactive: Potency [1] | Potency [16] | Potency [3] | outcome [4] | Potency [5] | outcome [6] | outcome [7] | Potency [8] | outcome [19] | outcome [9] | outcome [10] | Potency [11] | outcome [12] | Potency [13] | Potency [14] | Potency [15]
active: Potency [18] 13.5 µM

NC(N)=NN=C(/C=C/c1ccc([N+](=O)[O-])o1)/C=C/c1ccc([N+](=O)[O-])o1
inactive: outcome [4] | Potency [5] | outcome [6] | outcome [7] | Potency [8] | outcome [19] | outcome [9] | outcome [10] | Potency [11] | outcome [12] | Potency [13]
active: Potency [2] 2.37 µM | Potency [16] 10.6 µM | Potency [3] 18.8 µM | Potency [18] 2.66 µM | Potency [14] 6.74 µM [inconclusive]

CCN(CC)CCNC(C(=O)OCCC(C)C)c1ccccc1 (stereo not drawn)
inactive: Potency [1] | Potency [16] | Potency [3] | outcome [17] | outcome [4] | Potency [5] | outcome [6] | outcome [7] | Potency [8] | outcome [19] | outcome [9] | Potency [11] | outcome [12] | Potency [13] | Potency [14] | Potency [15]

CC[C@@H]1C[C@H](N(Cc2cc(C(F)(F)F)cc(C(F)(F)F)c2)C(C)=O)c2cc(C(F)(F)F)ccc2N1C(=O)OC(C)C
active: Potency [18] 4.33 µM
inactive: Potency [1] | Potency [16] | Potency [3] | outcome [4] | Potency [5] | outcome [6] | outcome [7] | Potency [8] | outcome [19] | outcome [9] | outcome [10] | Potency [11] | outcome [12] | Potency [13] | Potency [15]

O=S1(=O)N=C(O)c2ccccc21
inactive: Potency [3] | Potency [18] | outcome [4] | Potency [5] | outcome [6] | outcome [7] | outcome [19] | outcome [9] | Potency [11] | outcome [12] | Potency [13]
